Hit rate of the full screen: of about 52,000 compounds, about 4,300 (8.3%) were called active. The list comes from a sample in which actives are over-represented; it also holds similar structures and randomly drawn compounds. Unmarked numbers belong to inactive results. Cut-off read from the data, not from the text of the source: active = survival mostly below about 52% (no sharp cut-off); inactive = mostly above about 56%.

For the assay, the system named is DeltatarO mutant. As to the kind of experiment: growth inhibition of S. aureus wild type versus tarO mutant, primary screen, teichoic acid synthesis inhibitors, RN4220, OD600 (AID 463173). The following applies: OD600, 18 h, stronger effect = lower value, screened at 18.75 µg/mL (by protocol).
Consider `CCCc1nn2c(=O)cc(COC(=O)c3cccc(NC(=O)c4ccc(OCC)cc4)c3)nc2s1`, for which the survival is 0% (active).

Consider `CCC(=O)N(CCC(c1ccccc1)c1ccc2c(c1)OCO2)Cc1ccc(OC(C)C)cc1` (centres undefined), for which the survival was 0% (active).

Take `COc1ccc2c(c1)CC(C(=O)NCCN1CCN(c3cccc(C)c3C)CC1)CO2` (centres undefined): the survival was 76%.

As to `CCn1c(SCC(=O)Nc2ccccc2C(=O)OC)nc2ccsc2c1=O`, the survival was 94%.

Turning to `O=S(=O)(Nc1ccc(C(F)(F)F)cc1)c1ccc2c(c1)OCCO2`, the survival is 69%.

On to `Cc1ccc(-n2ncc(C(=O)N3CCN(C4CCCCC4)CC3)c2C2CCN(C(=O)OC(C)(C)C)CC2)cc1`, for which the survival was 82%.

Turning to `CC(C)CSc1oc(-c2ccco2)nc1S(=O)(=O)c1ccc(Br)cc1`, the survival is 33% (active).

As to `Cc1ccc(C(=O)Nc2cccc(C(=O)OCc3cc(=O)n4nc(C5CC5)sc4n3)c2)cc1`, the survival was 81%.

`CC(Oc1ccc(F)cc1)C(=O)NCC1(N(C)C)CCCCC1` (centres undefined): the survival was 83%.

As to `Cc1cccc(NC(=O)CCCn2c(C)c3cnn(-c4ccccc4)c(=O)c3c2C)c1C`, the survival was 71%.

As for `COc1ccc2nc(NS(=O)(=O)Cc3ccccc3)sc2c1`, the survival is 75%.

`O=C(NC1CCCCC1)C(c1ccco1)N(Cc1ccccc1)C(=O)Cn1nnc2ccccc21` (centres undefined): the survival is 69%.

For `O=C(Nc1nnc(C(F)(F)F)s1)c1ccccc1`, the survival is 24% (active).

As for `O=C(CCS(=O)(=O)c1ccc(Br)s1)Nc1cc(C(F)(F)F)cc(C(F)(F)F)c1`, the survival is 42% (active).

`Cc1ccc(CCNC(=O)c2ccc(CS(=O)(=O)Cc3ccc(Cl)cc3)o2)cc1`: the survival was 84%.

Consider `Cc1cc(=O)[nH]c(SCC(=O)OCc2ccccc2)c1C#N`, for which the survival is 102%.

As to `Cc1cccc(NC(=O)c2c(C)cc(C)nc2SCC(=O)c2ccccc2)c1`, the survival was 40% (active).

As for `Cc1ccc(C(c2nnnn2Cc2ccccc2)N2CCC(C)CC2)cc1` (centres undefined), the survival is 70%.

As for `O=S(=O)(NCc1nc2cccnc2n1Cc1ccc(F)cc1)c1ccc(Cl)s1`, the survival was -5% (active).

As for `N#Cc1ccc(NC(=O)CNCC2CCCCC2)cc1`, the survival is 100%.

With `O=C(Cn1c(=O)c2cccn2c2ccccc21)NCc1ccccc1F`, the survival is 84%.

For the compound `CCOc1ccccc1NC(=O)CSc1nc(-c2cccs2)cc(C(F)(F)F)n1`, the survival is 69%.

Take `COc1ccc(Nc2cc(C(=O)NCc3cccs3)c3ccccc3n2)cc1`: the survival is 131%.

Regarding `COc1ccc(OC)c(-c2cc(C(=O)Nc3cnn(Cc4ccc(Cl)cc4Cl)c3)no2)c1`, the survival was 64%.

Consider `Cc1ccccc1NC(=O)C(=O)NCC1(c2ccccc2)CCCC1`, for which the survival was 73%.

In the case of `Cc1ccc(CNC(=O)c2ccc3c(c2)N(Cc2cccc(Cl)c2)C(=O)CS3)cc1`, the survival is 40% (active).

As to `O=C(c1ccc(F)cc1F)N1CCC(c2noc(-c3ccc(S(=O)(=O)N4CCCC4)cc3)n2)CC1`, the survival is 97%.

As to `CCc1ccc(CN(C(=O)c2cc(=O)c3ccc(C)cc3o2)C2CCS(=O)(=O)C2)cc1` (centres undefined), the survival is 107%.

Consider `Cc1ccccc1CNC(=O)CCSCc1cnn(-c2ccccc2)c1-n1cccc1`, for which the survival was 64%.

Turning to `Cc1ccc2oc(C(=O)N3CCC(c4nc5ccccc5s4)CC3)c(C)c2c1`, the survival is 52%.

As to `CCOc1ccc(NC(=O)CC2C(=O)N(c3cccc(C)c3)C(=O)N2Cc2cccs2)cc1` (centres undefined), the survival was 89%.

Take `COc1ccc(C2C=C(c3ccc(F)cc3)Nc3nc(-c4ccc(Cl)cc4)nn32)cc1` (centres undefined): the survival was 104%.

As to `CCCCOc1ccc(C2C(=O)N(C3CCCCC3)CC(=O)N2CCCC)cc1` (centres undefined), the survival was 89%.

Consider `COc1ccccc1/C=C/c1nc(C#N)c(N2CCN(C)CC2)o1`, for which the survival was 92%.

For `Cc1ccc(NC(=O)c2ccc(Br)cc2)c(C(=O)c2ccccc2)c1`, the survival was -2% (active).

On to `Cn1c(NCc2ccccc2F)nc2ccccc21`, for which the survival was 93%.

Consider `Cc1ccc2oc(C(=O)Nc3c(C(=O)c4ccc(C)c(F)c4)oc4ccccc34)cc(=O)c2c1`, for which the survival was 58%.

As to `COC(=O)C1(C(C)C)NC(c2ccccc2OC)C2C(=O)N(C)C(=O)C21` (centres undefined), the survival is 84%.

Consider `O=C(CNS(=O)(=O)c1ccc(Cl)cc1)NN=C1CCCCC1`, for which the survival is 92%.

Turning to `Cc1nn(-c2ccc(F)cc2)c(-n2cccc2)c1C(=O)NCCc1ccc(Cl)cc1`, the survival is 68%.

For `CCCNc1nc2c(c(=O)n(C)c(=O)n2C)n1CC(O)COc1ccccc1` (centres undefined), the survival is 62%.

`Cc1cc(OCC(=O)Nc2ccc(C(=O)OC3CCCCC3)cc2)cc(C)c1Cl`: the survival is 50%.

Consider `Cc1nc(Nc2ccc(Cl)cc2)cc(-c2ccccc2)n1`, for which the survival was -4% (active).

`CCOc1ccc(NC(=O)C2CCC(CNS(=O)(=O)c3ccc4c(c3)CCCC(=O)N4)CC2)cc1` (centres undefined): the survival was 47% (active).

Consider `COC(=O)c1ccccc1NC(=O)c1cc2cc(C)ccc2n1C`, for which the survival was 99%.

Consider `Cc1cccc(Oc2nc3c(c(=O)n(C)c(=O)n3C)n2C)c1`, for which the survival was 123%.

As for `O=C(COc1ccc(F)cc1)Nc1nnc(S(=O)(=O)N2CCc3ccccc32)s1`, the survival is 17% (active).

In the case of `COc1ccc(C2NC(=O)NC(C)=C2C(=O)Nc2ccccc2)cc1OC` (centres undefined), the survival is 116%.

On to `COc1cccc(NC(=O)c2c(-c3ccc(C)cc3)nnc3ccccc23)c1`, for which the survival was 78%.

For the compound `CCCCC(=O)N1c2ccccc2C(C)(c2ccccc2)CC1(C)C` (centres undefined), the survival was -3% (active).

Consider `CN1CCN(c2nc3c(S(=O)(=O)c4ccccc4)nnn3c3ccsc23)CC1`, for which the survival was 86%.

Turning to `COCCCN1C(=O)c2[nH]nc(-c3ccccc3O)c2C1c1ccc(OCc2ccccc2)cc1` (centres undefined), the survival is 8% (active).

Consider `Cc1ccc(C)c(N(C)C(=O)c2cc3c(s2)-c2ccccc2OC3)c1`, for which the survival is -3% (active).

As for `Cc1ccc(NC(=O)CCn2nc(-c3ccccc3)c3ccccc3c2=O)c(C)c1`, the survival was 52% (active).

In the case of `CCOc1ccc(NC(=O)c2cnc3sc(N4CCOCC4)nn3c2=O)cc1`, the survival is 97%.

As for `COc1cccc(C2=NN(C(C)=O)C(c3cn(-c4ccccc4)nc3-c3cccs3)C2)c1` (centres undefined), the survival was 170%.

On to `CCc1ccc(S(=O)(=O)Nc2ccc3c(c2)sc(=O)n3C)cc1`, for which the survival was 91%.

As for `O=C(CSc1nc(O)cc(=O)[nH]1)Nc1ccccc1`, the survival is 82%.

Turning to `COc1ccc(CNc2ccc(C)c(C)c2)c(OC)c1OC`, the survival was 93%.

For `CCN(c1cc(C)cc(C)c1)S(=O)(=O)c1nnc(NC(=O)C2CCCCC2)s1`, the survival was 105%.

As for `NS(=O)(=O)c1ccc(CCNC(=O)C2CCN(c3ncnc4c3nc3n4CCCCC3)CC2)cc1`, the survival is 83%.

With `COc1ccc(C2C=C(c3ccccc3)Nc3nc(NC(=O)/C=C/c4ccc(F)cc4)nn32)cc1` (centres undefined), the survival was 51%.

With `CC(C)CNC(=O)Cc1ccccc1`, the survival was 65%.

With `O=C(Nc1c(C(=O)N2CCN(c3ccccc3F)CC2)oc2ccccc12)c1ccc(Br)o1`, the survival was 80%.

As to `Cc1cccc(C(=O)Nc2nc(-c3nnn(-c4cc(C)ccc4C)c3C)ns2)c1`, the survival was 94%.

With `Cc1ccc(C(C)C)c(OCC(O)CN2CCN(c3ccccc3F)CC2)c1` (centres undefined), the survival was -5% (active).

On to `Cc1ccc(S(=O)(=O)c2nc(-c3ccco3)oc2SCc2ccc(F)cc2)cc1`, for which the survival was 66%.

With `CC1CCCCN1C(=O)CSc1nnc(-c2ccccc2Cl)o1` (centres undefined), the survival was 74%.

Turning to `Cn1c(=O)c2[nH]c(=S)[nH]c2n(C)c1=O`, the survival was 103%.

Regarding `Cc1cc(C)n2c(Nc3ccccc3C)c(-c3cccs3)nc2n1`, the survival was 84%.

On to `Cc1ccc(-n2ncc(C(=O)NCCN3CCN(C)CC3)c2C2CCN(C(=O)OC(C)(C)C)CC2)c(C)c1`, for which the survival is 92%.

Take `COc1cc(C)ccc1OCCSc1nc2ccc(NC(=O)c3cccs3)cc2s1`: the survival is 72%.

Consider `Cc1ccc(NC(=O)C2CCCN(c3ncnc4c3nc3n4CCCCC3)C2)c(Br)c1` (centres undefined), for which the survival is 87%.

Consider `CC(Oc1ccccc1)C(=O)Nc1ccc(C(=O)OCc2cc(=O)n3ccsc3n2)cc1` (centres undefined), for which the survival was 87%.

For `COc1ccc(N2CCN(C(=O)NCc3noc4ccccc34)CC2)cc1`, the survival is 42%.

Regarding `CSc1cccc(NS(=O)(=O)c2ccc3[nH]cc(C(=O)N4CCCC4)c(=O)c3c2)c1`, the survival was 91%.

As to `CN(C)c1ccc(CNC(=O)c2cnc3sc(N4CCOCC4)nn3c2=O)cc1`, the survival was 85%.

For the compound `COc1ccc(/C=C/C(=O)N2CCC(c3nc4ccccc4o3)CC2)cc1OC`, the survival was 86%.

Consider `COc1ccc(C2c3cc(OC)c(OC)cc3CC(=O)N2c2ccc(C)c(F)c2)cc1` (centres undefined), for which the survival is 79%.

Take `O=C(CCC1N=C2c3ccccc3N=C(SCc3ccc(F)cc3)N2C1=O)NCc1cccs1` (centres undefined): the survival is 135%.

Take `O=C(NCc1cccn1Cc1ccccc1)Nc1cccc(C(F)(F)F)c1`: the survival was 54%.

`Cc1cc(C)cc(NCc2nnc3n2CCCCC3)c1`: the survival is 89%.

As for `COC(=O)c1c(C)sc(-c2c(-c3ccc(F)cc3)[nH]c3[nH]c(=O)[nH]c(=O)c23)c1O`, the survival is 116%.

With `C#CCN1CCOCC1`, the survival is 99%.

For the compound `Cc1ccc(C)c(N2CCN(C(=O)c3cc4c(=O)n(Cc5ccccc5)ccc4nc3C)CC2)c1`, the survival was 78%.

Take `Cc1ccc(NC(=O)Cn2c(=O)n(-c3ccc(C)cc3)c(=O)c3c2cnn3C)cc1`: the survival is 63%.

With `COc1cccc(CNC(=O)CN(c2ccc(C(C)C)cc2)S(=O)(=O)c2c(C)n[nH]c2C)c1`, the survival was 56%.

For `COC(=O)c1c(C)sc(-c2c(-c3cccc(OC)c3)[nH]c3c2c(=O)[nH]c(=O)n3C)c1O`, the survival was 43% (active).

For the compound `Cc1cc(C)c2c(CC(=O)N(Cc3ccc(N(C)C)cc3)Cc3ccco3)coc2c1`, the survival is 42% (active).

Values taken from PubChem BioAssay AID463173 (ICCB-Longwood Screening Facility, Harvard Medical School, 2010).
